About 5,800 (1.8%) of roughly 330,000 compounds were called active. Only a selection was taken, and actives are over-represented in it overall. Values without a mark were called inactive. Rule as the data show it: active = inhibition mostly above about 38% (no sharp cut-off); inactive = mostly below about 40%.
The compounds below were run against Orexin/Hypocretin receptor type 1 (Homo sapiens) (UniProt O43613) (assay: antagonists of human orexin 1 receptor (OX1R) (AID 485270;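 also: 0% = agonist challenge alone and 100% = reference antagonist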)). Details: OX1R-expressing cells, FRET antagonist read-out; at 6.6 µM; stronger effect = higher value.
Sequence of Orexin/Hypocretin receptor type 1 (Homo sapiens) (O43613 whole entry, looked up): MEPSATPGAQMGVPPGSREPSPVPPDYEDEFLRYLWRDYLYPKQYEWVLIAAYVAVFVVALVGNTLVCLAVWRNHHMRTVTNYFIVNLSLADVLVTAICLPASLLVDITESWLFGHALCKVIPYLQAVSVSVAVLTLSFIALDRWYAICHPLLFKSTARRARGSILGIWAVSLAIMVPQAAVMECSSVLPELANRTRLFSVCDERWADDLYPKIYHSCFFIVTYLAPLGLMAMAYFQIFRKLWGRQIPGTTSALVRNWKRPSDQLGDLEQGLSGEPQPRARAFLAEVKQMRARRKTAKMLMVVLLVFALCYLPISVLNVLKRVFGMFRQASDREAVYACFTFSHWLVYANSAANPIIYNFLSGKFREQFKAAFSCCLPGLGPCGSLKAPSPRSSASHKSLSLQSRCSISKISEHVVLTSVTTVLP

Compound | inhibition
O=C(O)C1CCN(c2ccc([N+](=O)[O-])cc2[N+](=O)[O-])CC1 | 40.7% (active)
Cc1ccc2occ(/C=N/NC(=O)c3ccccc3C)c(=O)c2c1 | 11.9%
CCCCNc1c(-c2ccc(OC)c(Sc3ccc(OC)cc3)c2)nc2ccc(Cl)cn12 | 13.3%
COc1ccc(C)cc1S(=O)(=O)N1CCN(S(=O)(=O)c2cc(C(=O)O)ccc2C)CC1 | 26.6%
COc1ccccc1C(=O)COC(=O)COc1ccc(C#N)cc1 | 5.7%
COC(=O)[C@@]1(C)[C@H]2C(=O)N(Cc3ccccc3)C(=O)[C@H]2[C@H]2CN=C(SCC3CC3)N21 | 4.86%
COc1cccc(NC(=O)CSc2nnc(C3CCCCC3)n2N)c1 | 6.23%
CC(=O)c1cccc(NC(=O)C2CCCN(S(=O)(=O)c3cccc4nonc34)C2)c1 (stereo unspecified) | 24.2%
COc1ccc(/C=C/C(=O)OCC(=O)NC2CCCCCC2)cc1OC | 5.65%
Cn1nnnc1SCC(=O)Nc1sccc1C(N)=O | -1.46%
Cc1cccc(-n2ncc3c(=O)[nH]c(SCC(=O)Nc4cc(C)on4)nc32)c1 | 10.5%
c1ccc2sc(NN=C3CCCC3)nc2c1 | 3.98%
Fc1ccc2[nH]c3c(N4CCSCC4)ncnc3c2c1 | 85.8% (active)
CC1CC(=NNC(=O)C2COc3ccccc3O2)CC(C)(C)C1 (stereo unspecified) | 5.91%
O=C1N[C@H](Cc2ccccc2)C(=O)N[C@H]1Cc1cn(S(=O)(=O)c2ccccc2)c2ccccc12 | 24.8%
CN(C)CCNC(=O)/C(=C/c1cccc([N+](=O)[O-])c1)NC(=O)c1ccccc1 | 12.9%
COCC(=O)N1CCc2ccc(NC(=O)c3ccccc3Cl)cc2C1 | -9.22%
COCCNc1nc(-c2ccccc2)nc2c1oc1ccccc12 | 19.4%
CCSc1nsc(NC(=O)Nc2ccccc2OC)n1 | 6.99%
C[C@@H](CN1CCC[C@H]1CN1C(N)=NC[C@@H]1Cc1ccccc1)N1C[C@@H](Cc2ccccc2)N(CCCC2CCCC2)C1=N | 11.4%
COC(=O)[C@]1(Cc2ccccc2)N[C@H](CN(C)S(=O)(=O)c2ccc(F)cc2)[C@@H]2C(=O)N(Cc3ccccc3)C(=O)[C@@H]21 | 15.4%
CS(=O)(=O)c1ccc(C(=O)NNC(=O)c2cccs2)cc1 | 1.62%

Compound | inhibition
COC(=O)Cn1c2ccc(C)cc2c2nc(C)sc21 | 11.6%
CC(C)(C)OC(=O)C[C@@H]1C/C=C\C[C@@H](CC(=O)NCCO)C(=O)N[C@H](Cc2c[nH]c3ccccc23)COC1=O | 3.99%
O=C(O)C1CCCCC1C(=O)N1CCN(S(=O)(=O)c2ccc(F)cc2)CC1 (stereo unspecified) | 7.06%
COc1cc(C(=S)N2CCOCC2)cc(OC)c1OC(=O)c1cc([N+](=O)[O-])c(C)c([N+](=O)[O-])c1 | 8.29%
O=C(C[C@@H]1C/C=C\CCC(=O)OC[C@@H]2CCCN2C1=O)NCCO | 4.18%
CCN1CCN(c2c(Cl)cccc2NC(=O)c2ccc(Br)o2)CC1 | 14.6%
CC(=O)c1ccc(OC(=O)N2CCOCC2)cc1 | 0.24%
O=C(OCC(=O)N1CCN(C(=O)c2ccco2)CC1)c1c(Cl)cccc1Cl | 9.98%
CCOc1ccc(N(CC)S(=O)(=O)c2cccc3nsnc23)cc1 | 21.1%
CCOc1ccc(/C=C/C(=O)OCC(=O)c2ccccc2OC)cc1OC | 62.2% (active)
CCN(CC(=O)NC(C)C)C(=O)c1cc(S(=O)(=O)N2CCCCC2)ccc1N1CCCCC1 | 4.56%
O=C(COC(=O)COc1ccccc1F)Nc1cccc(S(=O)(=O)N2CCCCC2)c1 | -4.71%
Cc1ccccc1NC(=O)CSC(=O)c1ccccc1 | 3.63%
O=C(COC(=O)CSc1ccccc1)Nc1ccc(F)cc1F | 13.6%
COc1cc(Cl)c(C)cc1NC(=O)CSc1nnc(CN2CCCC2)o1 | 3.58%
O=C1OCCN1C(=O)[C@H]1[C@H](c2ccc(F)cc2)C(c2ccccc2)=NN1c1ccc(Br)cc1 | 7.86%
Cc1noc(C)c1S(=O)(=O)N(C)C[C@H]1Oc2ccc(NC(=O)C3CC3)cc2C(=O)N([C@H](C)CO)C[C@@H]1C | 3.87%
O=C(Nc1ccccc1Cl)/C(Cl)=C(\Cl)S(=O)c1ccccc1 (stereo unspecified) | 87.9% (active)
COc1ccc(CC(=O)N[C@@H]2c3cc(OC)c(OC)cc3C[C@H]2OCc2ccccc2)cc1 | 16%
O=C1C(=O)N(CCN2CCOCC2)C(c2cccc(Cl)c2)/C1=C(/O)c1ccc2c(c1)OCO2 (stereo unspecified) | 13.6%
COc1ccc(CNC(=O)c2cc3c(=O)n4ccccc4nc3n(CC3CCCO3)c2=N)cc1 (stereo unspecified) | 54.9% (active)
CCCc1cc(=O)[nH]c(SCC(=O)Nc2ccc(C(=O)Nc3ccccc3OC)cc2)n1 | 14.2%

Compound | inhibition
COc1cc(OC)cc(-c2cc3ccc(F)cc3cn2)c1 | 18.6%
CCOC(=O)C(C)Oc1cccc2c(=O)n(CC(=O)NCCc3ccc(OC)c(OC)c3)ccc12 (stereo unspecified) | 37% (active)
CN(C(=O)CSc1nnc(-c2c[nH]c3ccccc23)o1)C1CCS(=O)(=O)C1 (stereo unspecified) | 16.6%
C[C@H](CO)N1C[C@H](C)[C@@H](CN(C)Cc2ccc(-c3ccccc3)cc2)Oc2ccc(NC(=O)Cn3cnnn3)cc2C1=O | -2.89%
Cc1nn(-c2ccc([N+](=O)[O-])cc2)c(N)c1-c1ccccc1 | 62.8% (active)
O=C(NCc1ccco1)C1CCCN(S(=O)(=O)c2cccc3nonc23)C1 (stereo unspecified) | 95.8% (active)
O=C(N[C@@H]1C/C=C\C[C@@H](CC(=O)N(CCO)Cc2ccccc2)C(=O)N[C@H](Cc2ccccc2)COC1=O)OCC1c2ccccc2-c2ccccc21 | 9.35%
O=C(Nc1cc(S(=O)(=O)Nc2ccc(Cl)cc2)ccc1O)c1ccc(F)cc1F | 8.71%
C[n+]1ccccc1C1CCCC/C1=N\Nc1ccc([N+](=O)[O-])cc1[N+](=O)[O-] (stereo unspecified) | 93.3% (active)
CCc1ccc(CN(C)C(=O)CCc2nnc(-c3ccc(-c4ccccc4)cc3)o2)nc1 | 3.52%
O=C(CN1C(=O)/C(=C/c2ccccc2F)Sc2ccccc21)NCc1cccnc1 | 46.6% (active)
O=C(C1CCCO1)N1CCC(c2nc3ccccc3[nH]2)CC1 (stereo unspecified) | -1.4%
C[C@H]1CN([C@@H](C)CO)C(=O)Cc2cc(NS(C)(=O)=O)ccc2O[C@@H]1CN(C)CC1CC1 | 1.83%
Cc1ccc(NC(=O)CSc2nnc(CNC(=O)c3ccccc3F)o2)cc1Cl | 13.1%
CCn1nnnc1SCC(=O)c1ccc(C)cc1C | 12.5%
CC1(C)CN(c2ccc(-c3ccnc4ncnn34)cc2)C1=O | 41.3% (active)
CCCC/C(C)=N/NC(=O)NC1CCCCC1 | 10.5%
COCC(C)n1c(SCC(=O)NC2CCCCC2C)nc2ccccc2c1=O (stereo unspecified) | 39.7% (active)
COc1ccc2nc3n(c(=O)c2c1)-c1ccc(Cl)cc1C(=O)NC3Cc1ccccc1 (stereo unspecified) | 7.22%
COc1ccc(-n2c(SCC(=O)Nc3ccc4c(c3)OCO4)nnc2C(C)N2CCCCC2)cc1 (stereo unspecified) | 7.85%
CC(C)(C)OC(=O)C[C@@H]1C/C=C\C[C@@H](CC(=O)N[C@H](CO)Cc2ccccc2)C(=O)NCCOC1=O | 5.83%
CCOC(=O)C1Sc2[nH]c(=O)sc2C(c2ccc(Cl)cc2)C1C(=O)OCC (stereo unspecified) | 49.6% (active)

Compound | inhibition
CC(OC(=O)c1ccc([N+](=O)[O-])cc1)C(=O)NCC1CCCCC1 (stereo unspecified) | 18.2%
CC(=O)C[C@H](O)CC(=O)[C@@H]1OC(=O)[C@@H](C)C/C=C\Cc2ccccc21 | 0.77%
CSc1ncccc1C(=O)NCC(c1ccco1)N1CCCCC1 (stereo unspecified) | 1.61%
COc1ccc(CCOC2OC(CO)C(OC(=O)/C=C/c3ccc(O)c(OC)c3)C(O[C@H]3O[C@@H](C)[C@H](O)[C@@H](O)[C@H]3O)C2O)cc1O (stereo partly specified) | 3.08%
O=C(Cc1ccc2c(c1)CCCC2)Nc1ccccc1Cl | 6.59%
O=C(c1ccc(N2CCOCC2)c([N+](=O)[O-])c1)N1CCN(c2ccccc2F)CC1 | 7.32%
Oc1c(Cl)cc(Cl)c(Cl)c1Cc1c(O)c(Cl)cc(Cl)c1Cl | 60.5% (active)
COc1cc(C(=O)NC2CCN(C)CC2)ccc1Nc1ncc2c(n1)N(C1CCC(O)CC1)CCC(=O)N2C (stereo unspecified) | 5.47%
COc1ccc(C(=O)NCc2ccccc2C)cc1S(=O)(=O)NC1CCCC1 | 8.7%
COC(=O)[C@]1(Cc2ccccc2)N[C@H](CN(C)S(=O)(=O)c2ccc(OC(F)(F)F)cc2)[C@@H]2C(=O)N(Cc3ccccc3)C(=O)[C@@H]21 | 5.26%
Oc1ccc2ccccc2c1N=Nc1nccs1 | 99.3% (active)
O=C(N/N=C/c1cc(Cl)cc([N+](=O)[O-])c1O)C(O)(c1ccccc1)c1ccccc1 | 54.6% (active)
CC1CCCCC1NC(=O)COc1ccc(C#N)cc1 (stereo unspecified) | 1.71%
O=C(Nc1cccc(S(=O)(=O)N2CCOCC2)c1)C12CC3CC(CC(C3)C1)C2 | 4.36%
COc1ccc(C(=O)COC(=O)C(O)c2ccccc2)c(OC)c1 (stereo unspecified) | 3.45%
Cn1c(N)c(C(=O)COC(=O)c2ccc3ccccc3c2)c(=O)n(C)c1=O | 44.9% (active)
CCOC(=O)C1=C(C)NC(=O)N(C(C)=O)C1c1ccc(Cl)cc1 (stereo unspecified) | 12.3%
Cc1ccc(S(=O)(=O)N2C[C@@H]3CCCC[C@@H]3[C@@H](C)[C@H]2c2cn(Cc3ccccc3)c3ccc(F)cc23)cc1 | 3.67%
CC[C@]12c3[nH]c4ccc(Cl)cc4c3CCN1C(=O)[C@@H](CC(=O)NCCN1CCOCC1)C[C@@H]2C(=O)N1CCN(C(=O)C2CC2)CC1 | 3.88%
C#CCOCCOCCOCCNc1nc(N2CCN(C(=O)[C@H](CCC(=O)O)n3cc(CN)nn3)CC2)nc(N2CCN(C(=O)[C@H](CCC(=O)O)n3cc(CN)nn3)CC2)n1 | 4.4%

— PubChem BioAssay AID485270 (The Scripps Research Institute Molecular Screening Center, 2010)
